Screens (PubChem)
Sampled rows, rich in hits. Any-hit rate of the full collection: about 3.5%.
Pf apPOL block – Pf-apPOL inhibitors, biochemical, fluorescence; Plasmodium falciparum apicoplast DNA polymerase (apPOL); Recombinant Pf-apPOL, molecular beacon fluorescence, 1.5 h; inhibition, % at 10 µM; hit rate 0.25% among 210,000; AID 1794808, 2022
mHTT CaM bind – mutant huntingtin-calmodulin interaction inhibitors – biochemical, AlphaScreen, primary screen; inhibition, % at 15 µM; hit rate 3.6% among 190,000; AlphaScreen His-mHTT/GST-CaM binding, luminescence; P42858
Each line names hits and unclear results; the compound was inactive in the other large screens; ! = repeats disagree. No stated cut-off is given here; in the data, active means inhibition above about 50%; inactive means the rest.

Cc1c2c(n(Cc3c(F)cccc3F)c1C(=O)NCc1ccccn1)CCCC2	none
O=C(NCCc1ccccc1)N1CCC2(CC1)Nc1cc(F)ccc1-n1cccc12	mHTT CaM bind 56.3
COc1cccc(-n2nc(C(=O)N3CCN(c4cccc(Cl)c4)CC3)c3ccccc3c2=O)c1	mHTT CaM bind 61.0
c1ccc(-c2nnc(-c3ccco3)c(-c3ccco3)n2)nc1	mHTT CaM bind 100 (no result: Pf apPOL block)
CCOc1ccccc1/C=c1\sc2nc(-c3ccc(OC)cc3)nn2c1=O	none
CCCCSc1nnc2c(n1)OC(c1cc3c(cc1[N+](=O)[O-])OCO3)Nc1ccccc1-2 (centres undefined)	mHTT CaM bind 77
Cc1c(CCOC(=O)C23CC4CC(CC(C)(C4)C2)C3)sc[n+]1CC(=O)c1ccccc1	mHTT CaM bind 99.3
Cc1cc(C)nc(SCc2cc(=O)c(OC(=O)c3cc4ccccc4o3)co2)n1	mHTT CaM bind 92
Cn1nc(COc2cccc(F)c2)c2c1CCN(C(=O)Nc1cccc(Cl)c1)C2	none
COc1cccc(-c2ccc(CN3C(C)C(=O)N(Cc4cn(Cc5ccco5)nn4)CCS3(=O)=O)cc2)c1OC (centres undefined)	none
CCCN1C(=O)/C(=C\c2nc3ccccc3c(=O)n2CC)c2ccccc21	none
COc1cc2c(cc1[N+](=O)[O-])OCO2	none (no result: Pf apPOL block)
COc1ccc(-c2ccc(C=C3C(=O)OC(c4ccccc4)OC3=O)o2)c([N+](=O)[O-])c1 (centres undefined)	none
O=C(CCC(=O)Nc1ccccc1)Nc1ccccc1	none
CC(=O)n1cc(/C=C2\C(=O)NC(=O)N(c3ccc(C)cc3)C2=O)c2ccccc21	none
Cc1ccc(C)c(C(=O)N(CCn2cccn2)c2nc3c(F)cccc3s2)c1	none
O=c1ccc(-c2ccccc2)nn1CCc1nc(-c2cccc(F)c2)no1	mHTT CaM bind 81
C=CCn1cc(I)c(=O)n(CC=C)c1=O	none
O=C(NCCc1csc(C2CCN(C(=O)c3cc(F)ccc3F)CC2)n1)C1CC1	none
CC(C(=O)Nc1nc2c(s1)CCCC2)n1nc(-c2ccc(F)cc2)ccc1=O (centres undefined)	mHTT CaM bind 88
Cc1ccc(OCC(=O)N2CC(CN(C)C)C3(CCOCC3)C2)cc1 (centres undefined)	none
COc1cc(C(=O)N2CCC(CC(=O)NC3CCCCCC3)CC2)cc(OC)c1OC	none
CC(C)(Oc1ccc(Cl)cc1)C(=O)NC1CC(O)C(CO)C1 (centres undefined)	none
COc1ccc(CCNC(CC(=O)Nc2ccc(F)cc2F)C(=O)O)cc1OC (centres undefined)	none
Cc1ccc(-c2noc(CCn3nc(-c4ccccc4)ccc3=O)n2)cc1	none
COCCNC(=O)NCC1(c2cccs2)CCOCC1	none
COCCn1cc2c3c(cccc31)CN(C(=O)c1ccccc1Br)CC2	mHTT CaM bind 68.7
COc1cccc(NC(=O)C2CCCN(c3nnc4cccc(C)n34)C2)c1 (centres undefined)	none
CN(Cc1ccco1)S(=O)(=O)c1ccc2[nH]c3c(c2c1)CCCCC3	mHTT CaM bind 78
CC1=C/C(=C/c2ccc(-c3ccc([N+](=O)[O-])cc3)o2)C(=O)O1	none
O=C(Nc1ccc2c(c1)OCO2)N1CC2CCCN2c2ccccc21 (centres undefined)	mHTT CaM bind 81
Cc1ccc2c(c1)NC1(CCN(C(=O)c3ccc(Cl)cc3)CC1)c1cccn1-2	mHTT CaM bind 53
COc1c(O)cc2oc(Oc3ccc(O)cc3)cc(=O)c2c1O	none (no result: mHTT CaM bind)
CC1=C(C#N)C(c2cccs2)C(C#N)=C(C)N1	none (no result: mHTT CaM bind)
CC(=O)Nc1ccc2c(c1)C1C=CCC1C(c1ccc(Br)cc1)N2 (centres undefined)	Pf apPOL block 73, mHTT CaM bind 86
O=C(c1ccc(OCC2CCCN(C(=O)C3CC3)C2)cc1)N1CCCC1 (centres undefined)	none
Cc1ccc(N2C(=O)c3cccnc3C2CC(=O)NC2CCCCCC2)cc1 (centres undefined)	none
COc1ccc2sc(C(=O)NC(C)c3ccccc3)c(Cl)c2c1 (centres undefined)	none
O=C(Cc1ccccc1)NC1CCCCCC1	none
Cc1nn(-c2ccccc2)c2sc(C(=O)Nc3ccccc3Cl)cc12	none
Cn1nc(C(=O)NCc2ccc(F)cc2)c2c1CCN(C(=O)c1ccccc1F)C2	mHTT CaM bind 82.0
CCN1CCN(C(=O)Cn2cc(C)sc2=NC(=O)c2cccc(Cl)c2)CC1	none
C=CC[n+]1ccc(/C=C/c2ccccc2O)c2ccccc21	mHTT CaM bind 69
COc1ccccc1C(=O)Nc1ccc(-c2nc3cc(Cl)ccc3o2)cc1	none
CCN(CC)c1ccc(NC(=O)c2ncn[nH]2)cc1	none
O=C(Nc1ccc2oc(-c3ccccc3Cl)nc2c1)c1ncn[nH]1	Pf apPOL block 58, mHTT CaM bind 77
COc1ccc(-n2c(CCC(=O)O)ccc2-c2cccs2)c(OC)c1	mHTT CaM bind 55
CCCN1C(=O)Cc2cc(C(=O)N3CCN(c4ccccc4)CC3)ccc21	mHTT CaM bind 51
CCNC(=O)c1cccnc1N1CCC(C)CC1	none
CCC(=O)N1CCc2sc(S(=O)(=O)NCc3ccc(F)cc3)cc2C1	none
COc1cccc(CNC(=O)c2cn3cc(C)ccc3n2)c1	none
Cc1ccc(F)cc1S(=O)(=O)N1CCC2(C1)NCc1ccccc1NC2=NC(C)(C)C (centres undefined)	mHTT CaM bind 69.6
Cc1nn(C)c(C)c1CCCN(C)C(=O)C1CCCN(c2cnn(C)c(=O)c2)C1 (centres undefined)	none
O=C(O)c1nccnc1C(=O)NCCCN1CCOCC1	none
CCOc1cccc2cc(-c3cc(=O)oc4cc(OC)ccc34)c(=O)oc12	none
COc1ccc(C(=O)N2CCCc3ccccc32)cc1I	none
Cc1cc(/C=C2\NC(=O)NC2=O)c(C)n1-c1ccc(Cl)c(Cl)c1	mHTT CaM bind 100
O=C(CSc1ncccn1)N(c1ccccc1)c1ccccc1	none
c1ccc(-c2nc(SCC3COc4ccccc4O3)oc2-c2ccccc2)cc1 (centres undefined)	none (no result: Pf apPOL block)
COc1ccc(C=Nc2c(C)n(-c3ccccc3)c(=O)n2C)c(OC)c1	none
CCc1nc(-c2ccc(C(=O)N3CCN(c4ccccc4)CC3)cc2)cs1	none
CC1Cc2cc(-c3cc(CC(=O)NCc4ccco4)no3)ccc2O1 (centres undefined)	none
Cc1ccc(-c2c3c(nc4sc(C(N)=O)c(N)c24)CCCC3)o1	none
CCOc1ncccc1C(=O)Nc1ccc(Nc2ccccc2)cc1	mHTT CaM bind 85
O=c1cc(CN2CCCCC2)nc(N2CCN(Cc3ccccc3F)CC2)[nH]1	none
Cc1ccc(N2CCN(Cc3nc(C(=O)NC4CC4)co3)CC2)cc1	mHTT CaM bind 92
Cc1cc(C)n(CCNC(=O)c2ccc(-n3cccn3)nn2)n1	none
CCCC(=O)NC(c1cccs1)c1cc([N+](=O)[O-])c2cccnc2c1O (centres undefined)	mHTT CaM bind 100
O=C(Nc1cccc(F)c1)C1CC(=O)N(CCc2c[nH]c3ccc(F)cc23)C1 (centres undefined)	none
CCOC(=O)C(NC(C)=O)C(=O)OCC	none (no result: mHTT CaM bind)
CCC(=O)N1CCN(c2nc3c(s2)CC(C(=O)NC(CC)CC)CC3)CC1 (centres undefined)	none
COc1ccc(NCc2ccccn2)cc1	none (no result: mHTT CaM bind)
